How the values were obtained:
Settings in all cases: concentration: 1 μM, replicates: in singlicate; n = 1
GRK1 = test system: GRK1
GRK2 = test system: T1, GRK2
T1 construct: gene ADRBK1

GRK3 = test system: T2, GRK3
T2 construct: gene ADRBK2

GRK4 = test system: GRK4
GRK7 = test system: GRK7
GSK3A = test system: GSK3A
GSK3B = test system: GSK3B
HASPIN = test system: T3, HASPIN
T3 construct: gene GSG2

HCK = test system: HCK
HIPK1 = test system: HIPK1
HIPK2 = test system: HIPK2
HIPK3 = test system: HIPK3
HIPK4 = test system: HIPK4
HPK1 = test system: HPK1
HUNK = test system: HUNK
ICK = test system: ICK
IGF1R = test system: IGF1R
IKK-alpha = test system: T4, IKK-alpha
T4 construct: gene CHUK

IKK-beta = test system: T5, IKK-beta
T5 construct: gene IKBKB

IKK-epsilon = test system: T6, IKK-epsilon
T6 construct: gene IKBKE
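Note: KINOMEscan kinase panel screen.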

Compound	%Inh (GRK1) [%]	%Inh (GRK2) [%]	%Inh (GRK3) [%]	%Inh (GRK4) [%]	%Inh (GRK7) [%]	%Inh (GSK3A) [%]	%Inh (GSK3B) [%]	%Inh (HASPIN) [%]	%Inh (HCK) [%]	%Inh (HIPK1) [%]	%Inh (HIPK2) [%]	%Inh (HIPK3) [%]	%Inh (HIPK4) [%]	%Inh (HPK1) [%]	%Inh (HUNK) [%]	%Inh (ICK) [%]	%Inh (IGF1R) [%]	%Inh (IKK-alpha) [%]	%Inh (IKK-beta) [%]	%Inh (IKK-epsilon) [%]
Nc1nc(-c2ccccn2)c(-c2ccnc3ccccc23)s1 [GW548057]	1	0	58	0	0	8	5	26	4	17	5	15	0	20	8	7	9	8	0	22
Cc1cc(N2CCC(NS(=O)(=O)c3ccc(F)cc3)CC2)nc(Nc2cccc(C#N)c2)n1.O=C(O)C(F)(F)F [GSK1653537]	0	0	16	22	0	0	0	0	0	0	47	0	0	43	25	0	0	12	2	7
Nc1nccc2scc(-c3ccc4c(c3)CCN4C(=O)Cc3cc(F)ccc3F)c12 [GSK2587663]	0	0	40	0	0	17	1	0	0	0	0	6	0	28	14	0	13	5	0	5
O=C(c1ccc(-c2cc(-c3c[nH]nc3-c3ccccn3)ccn2)cc1)N1CCCC1 [GW792479]	21	0	0	0	0	14	0	2	12	42	0	0	24	20	9	0	0	0	0	0
COC(=O)c1cccc(NC(=O)NCCNc2ccnc(Nc3ccc(F)cc3)n2)c1 [GSK1379883]	0	0	17	2	0	19	0	37	0	0	0	0	0	45	90	0	6	0	0	1
Fc1cccc(COc2ccc(Nc3ncnc4cc[nH]c34)cc2Cl)c1	22	20	3	35	23	12	8	0	24	27	27	40	9	0	8	5	5	5	23	39
COc1ccc(Nc2nccc(N3CCC(NC(=O)Nc4ccc5c(c4)OCO5)C3)n2)cc1 (stereo not shown) [GSK1379745]	13	0	20	15	0	0	7	13	0	0	0	23	9	67	11	0	0	7	9	12
O=C(CCO)NCCn1ccc2ncnc(Nc3ccc(Oc4cccc(C(F)(F)F)c4)c(Cl)c3)c21	13	0	0	0	0	6	0	0	36	19	0	0	0	7	0	0	0	0	0	0

From article PMC5540273 (PLoS ONE, 2017)
